In the library only some 3.6% were active in any assay of this set; here they are far more common.
Pf apPOL inh – Pf-apPOL DNA polymerase inhibition; inhibition, % at 10 µM; Recombinant Pf-apPOL, molecular beacon fluorescence, 1.5 h; 210,000 compounds, 0.25% hits
mHTT CaM bind – disrupts binding of mutant huntingtin to calmodulin | 190,000 compounds, 3.6% hits | AlphaScreen His-mHTT/GST-CaM binding, luminescence | inhibition, % at 15 µM;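 further: 0% = both proteins with DMSO and 100% = one protein alone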
An asterisk follows results filed as active; i = inactive; x = no result given; ! = a repeat was not active. No stated cut-off is given here; in the data, active means inhibition above about 50%; inactive means the rest.

SMILES | Pf apPOL inh | mHTT CaM bind
O=C(O)c1cccc2c1NC(c1ccc(F)cc1)C1CC=CC21 (stereo not given) | 1 | 96*!
COc1ccccc1NC(NC(=O)c1cccc([N+](=O)[O-])c1)C(Cl)(Cl)Cl (stereo not given) | 1 | 47
COCOCCn1cc(CN2CCS(=O)(=O)N(Cc3ccc(-c4ccc(C)cc4)cc3)C(C(C)C)C2=O)nn1 (stereo not given) | -12 | 10
O=C(Nc1c2c(nn1-c1ccc([N+](=O)[O-])cc1)CSC2)c1ccco1 | 17 | 28
O=C(Nc1nc(-c2ccccc2)cs1)c1ccncc1 | -13 | 8
O=C1c2cccnc2C(=O)N1c1ccc(Oc2ccc(N3C(=O)c4cccnc4C3=O)cc2)cc1 | -3 | 99*
Cc1ccc(N2CC(C(=O)NCCN(C)C)CC2=O)cc1Cl (stereo not given) | -7 | 4
CCOC(=O)N1CCc2nc(NC(=O)c3sc4ccccc4c3Cl)sc2C1 | -1 | 53*
CCOC(=O)N1CCN(C(=O)CN(c2ccccc2F)S(C)(=O)=O)CC1 | -4 | 0
Cc1ccc(C(C)NC(=O)C2CCN(c3nccnc3Oc3ccccc3)CC2)cc1 (stereo not given) | -2 | 3
N#Cc1c(SCc2ccc(Cl)cc2)nsc1Nc1ccc(Cl)cc1 | -2 | x
COc1cc(CN2CCN(c3cccc(C)c3C)CC2)cc(Br)c1O | 2 | 55*
S=c1[nH]nc(-c2ccco2)n1/N=C/C=C/c1ccco1 | x | i
Cc1onc(-c2ccccc2Cl)c1C(=O)Nc1ccc(Cl)c(Cl)c1 | -7 | 80*
Cc1ccc2oc(-c3cc(N)ccc3O)nc2c1 | -10 | 34
CCCNC(=O)CN1CCN(C(=O)Nc2ccc(Cl)cc2)CC1=O | 5 | -2
Cc1cccc(-c2cc(NC(=O)c3ccc([N+](=O)[O-])cc3)n[nH]2)c1 | 1 | 5
O=C(Nc1ccccc1-c1nc2ccccc2o1)c1ccc(Cl)s1 | -1 | -27
CN(CC(=O)N1N=C(c2cccn2C)CC1c1ccc(Cl)cc1)C(=O)C1CCC1 (stereo not given) | -5 | 49
O=[N+]([O-])c1cc2c(cc1C=Nc1ccc(Nc3ccccc3)cc1)OCO2 | -1 | 85*
CC1CCN(C(=O)COc2ccc(C(C)C)cc2)CC1 | 0 | -10
O=C(c1ccc2[nH]ccc2c1)N1CCc2nc3cc(-c4ccccc4Cl)[nH]n3c(=O)c2C1 | 23 | 96*
O=C1/C(=C/c2ccc([N+](=O)[O-])cc2)C=C(c2ccccc2)N1c1ccccc1O | 8 | 24
COc1ccc(/C=C2\SC(=N)N(c3cc(C)ccc3C)C2=O)cc1 | 1 | 49
COc1cc(CNc2ccc(F)c(Cl)c2)cc([N+](=O)[O-])c1O | 8 | 29
SMILES | Pf apPOL inh | mHTT CaM bind
Oc1ccc(Br)cc1C=Nc1c(-c2ccco2)nc2ccccn12 | -5 | 62*
CN(CC(=O)N1CCOCC1)S(=O)(=O)c1ccc2[nH]c3c(c2c1)CCCC3 | -6 | 12
Cc1cc(C)cc(OCC(=O)Nc2cc(-c3nc4ncccc4o3)ccc2C)c1 | -3 | -9
Nc1cc(N)cc(Oc2cc(N)cc(N)c2)c1 | x | 95*
Cn1c(-c2ccc(S(=O)(=O)O)o2)nc2ccccc21 | 2 | -3
CCC1CN(C(=O)NCc2ccc(F)cc2)c2ccccc2O1 (stereo not given) | -2 | -18
O=C(CN1C(=O)CCC1=O)NCC(O)c1cccc2ccccc12 (stereo not given) | -4 | -13
COc1cccc(C(=O)NCCCc2ccc(N(C)C)cc2)c1OC | 5 | 21
CCOc1ccc(NC(C)=O)cc1NC(=O)c1cncc(Br)c1 | -7 | -5
O=C(COc1ccc(Cl)cc1)Nc1cccc(-c2nc3ncccc3o2)c1 | -7 | 50*!
CC(NC(=O)Nc1cccc(Cl)c1)c1ccccc1 (stereo not given) | -5 | -3
Cc1cccc(N(C)C(=O)CN(C)S(=O)(=O)c2ccc3[nH]c4c(c3c2)CCCC4)c1 | -4 | 62*
CCCCC[C@H]1CN(CCCC)C(=O)[C@@H]1CC(=O)NCc1ccccc1 | -10 | 12
CCNC(=O)CCC(=O)N1CC2CCCN2c2ccccc21 (stereo not given) | -3 | 11
CC1=NN(C(=O)c2ccc(C)c([N+](=O)[O-])c2)C(O)(C(F)(F)F)C1 (stereo not given) | -13 | 5
COc1ccc(NS(=O)(=O)c2cccc(S(=O)(=O)c3ccccc3)c2)cc1 | -2 | -5
O=S(=O)(Nc1cccc(F)c1)c1ccc(-c2ccccc2)cc1 | -4 | 79*
Nc1nc(NC(=O)c2ccc(F)cc2)nn1-c1ccccc1 | 65* | 0
COc1ccc(N(CC(=O)Nc2ccc(Br)c(C)c2)S(C)(=O)=O)c(OC)c1 | 0 | 54*
O=C(C1CCCCC1)N1CCN(c2ccc([N+](=O)[O-])cc2)CC1 | 0 | 9
Cc1ccc(C)c(N2CCN(C(=O)c3ccc4c(c3)nc3n4CCCC3)CC2)c1 | -5 | 84*
O=C(c1ccsc1)N1CC(c2nc(-c3cccc(Cl)c3)no2)C1 | 1 | -4
C[C@H]1[C@@H](NC(=O)c2ccc(Cl)c(C(F)(F)F)c2)CC[C@@]23CCCN2C(=O)CCC[C@@H]13 | 0 | 16
C=CCn1c(SCC(=O)Nc2ccc(OC)cc2)nnc1C(c1ccccc1)c1ccccc1 | 97* | 17

From PubChem
